Experimental findings from PubChem BioAssay (EPA / NIEHS) are described below.

A short description of assay [1]: BSK_4H_Eotaxin3: BioMAP Diversity Plus: 4H Assay for Eotaxin 3 Biomarker Activity (AID 2283000).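 On outcome: CCL26 protein level quantified by ELISA in parallel with SRB cytotoxicity check.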 The settings on record: primary human endothelial cells (HUVEC); actives raise or lower the signal. In outline: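 HUVEC, 24 h post-dose, ELISA for Eotaxin-3/CCL26. Gain or loss of signal fitted bidirectionally vs DMSO baseline.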
The target of assay [2] is human Peroxisome Proliferator-activated Receptor alpha (PPARa), PPARA (gene 5465) (UniProt Q07869). The assay can be described thus: ATG_PPARa_TRANS: Attagene TRANS-FACTORIAL HepG2 Assay for human Peroxisome Proliferator-activated Receptor alpha (PPARa) (AID 2283001; active means hit-call score of the fitted dose curve at least 0.9, where 1 is the maximum). A digest of the protocol:
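Reporter transcripts from GAL4-UAS units in transfected HepG2 were quantified 24 h after dosing. Detection used reverse transcription, PCR, fluorescent primer extension and capillary electrophoresis, with DMSO as baseline.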

Assay [3] has as its target human Peroxisome Proliferator-activated Receptor delta (PPARd), PPARD (gene 5467) (UniProt Q03181). Nature of the assay: ATG_PPARd_TRANS: Attagene TRANS-FACTORIAL HepG2 Assay for human Peroxisome Proliferator-activated Receptor delta (PPARd) (AID 2283002; active means hit-call score of the fitted dose curve at least 0.9, where 1 is the maximum). In outline:
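Transient HepG2 transfection (multiple GAL4-UAS RTUs, chimeric receptor-Gal4); 24 h dosing; total RNA → oligo(dT) RT → PCR → 6-FAM primer extension → HpaI cut → CE. Positive direction vs DMSO.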

Read-out in assay [4]: Intercellular Adhesion Molecule 1 (ICAM1), ICAM1 (gene 3383)
The assay can be described thus: BSK_3C_ICAM1: BioMAP Diversity Plus: 3C Assay for Intercellular Adhesion Molecule 1 (ICAM1) Biomarker Activity (AID 2283003). The settings on record: primary human endothelial cells (HUVEC); actives raise or lower the signal. A digest of the protocol: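 Human vascular endothelial primary cells, 3C conditions, 24 h treatment. ICAM-1 by ELISA.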

In assay [5] the target is human Retinoic Acid Receptor beta (RARb), RARB (gene 5915) (UniProt P10826). The assay can be described thus: ATG_RARb_TRANS: Attagene TRANS-FACTORIAL HepG2 Assay for human Retinoic Acid Receptor beta (AID 2283004; active means hit-call score of the fitted dose curve at least 0.9, where 1 is the maximum). A digest of the protocol:
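HepG2 cells transiently transfected with multiplexed GAL4-UAS reporter units expressing chimeric NR–Gal4 fusions; 24 h compound exposure. Reporter mRNA quantified by RT-PCR, 6-FAM labelling, HpaI digestion and capillary electrophoresis; gain-of-signal fitted against DMSO baseline.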

Assay [6] is described as follows: BSK_3C_Proliferation: Cell Proliferation Assessment in the BioMAP Diversity Plus: 3C Assay (AID 2283006).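 On AC50: potency may reflect either rise or fall in cell number versus DMSO.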 The settings on record: primary human endothelial cells (HUVEC). In outline:
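Proliferation of human vascular endothelial primary cells after 48 h dosing, quantified as SRB-stained protein at 560 nm relative to DMSO.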

In assay [7] the target is Nuclear receptor subfamily 1 group I member 2 (Homo sapiens) (UniProt O75469). The assay can be described thus: ATG_PXR_TRANS: Attagene TRANS-FACTORIAL HepG2 Assay for human Pregnane X Receptor (PXR) (AID 2283008; active means hit-call score of the fitted dose curve at least 0.9, where 1 is the maximum). A digest of the protocol: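 HepG2 cells transiently transfected with GAL4-UAS reporter units and PXR-Gal4 chimera, exposed 24 h. Reporter mRNA quantified by RT-PCR, fluorescent labelling, HpaI digestion and capillary electrophoresis; gain of signal vs DMSO.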

The target in assay [8] is human Retinoic Acid Receptor gamma (RARg), RARG (gene 5916) (UniProt P13631). The assay can be described thus: ATG_RARg_TRANS: Attagene TRANS-FACTORIAL HepG2 Assay for human Retinoic Acid Receptor gamma (RARg) (AID 2283009; active means hit-call score of the fitted dose curve at least 0.9, where 1 is the maximum). In outline:
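HepG2, RARg-GAL4 TRANS system, 24 h exposure; reporter mRNA by RT-PCR + CE fluorescence; increase over DMSO.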

In assay [9] the target is human RAR-related Orphan Receptor beta (RORb), RORB (gene 6096) (UniProt Q92753). The assay can be described thus: ATG_RORb_TRANS: Attagene TRANS-FACTORIAL HepG2 Assay for human RAR-related Orphan Receptor beta (RORb) (AID 2283010; active means hit-call score of the fitted dose curve at least 0.9, where 1 is the maximum). In outline: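 In this TRANS-format test, human HepG2 cells express chimeric NR-Gal4 fusion proteins driving GAL4-UAS reporters. After 24 h dosing, reporter transcripts are measured by fluorescent RT-PCR/capillary electrophoresis, with DMSO as negative control.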

Assay [10] concerns the target Retinoic acid receptor RXR-alpha (Homo sapiens) (UniProt P19793). Nature of the assay: ATG_RXRa_TRANS: Attagene TRANS-FACTORIAL HepG2 Assay for human Retinoid X Receptor alpha (RXRa) (AID 2283012; active means hit-call score of the fitted dose curve at least 0.9, where 1 is the maximum). A digest of the protocol: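 Cells (HepG2) carried transiently transfected GAL4-responsive reporter units. Following a 24 h chemical incubation, reporter mRNA induction was read via RT-PCR fragment analysis; DMSO served as negative control and baseline.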

Assay [11] concerns the target human Retinoid X Receptor beta (RXRb), RXRB (gene 6257) (UniProt P28702). Nature of the assay: ATG_RXRb_TRANS: Attagene TRANS-FACTORIAL HepG2 Assay for human Retinoid X Receptor beta (RXRb) (AID 2283013; active means hit-call score of the fitted dose curve at least 0.9, where 1 is the maximum). A digest of the protocol: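 Multiplexed TRANS reporter assay in HepG2; 24 h dosing; reporter mRNA by RT-PCR/CE fluorescence; gain-of-signal relative to DMSO.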
Read-out in assay [12]: E-selectin (Homo sapiens) (UniProt P16581)
Nature of the assay: BSK_3C_Eselectin: BioMAP Diversity Plus: 3C Assay for Eselectin Biomarker Activity (AID 2283015).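 On outcome: cell surface E-selectin protein quantified by ELISA 24 h after dosing.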 Conditions: primary human endothelial cells (HUVEC); actives raise or lower the signal. A digest of the protocol: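 Primary human umbilical vein endothelial cells (3C system) were dosed with chemical and cell-surface E-selectin measured by ELISA 24 h later. Bidirectional curve fitting used DMSO as negative control and baseline.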

Read-out in assay [13]: Interleukin-1 alpha (IL1a), IL1A (gene 3552)
The assay can be described thus: BSK_BE3C_IL1a: BioMAP Diversity Plus: BE3C Assay for Interleukin-1 alpha (IL1a) Biomarker Activity (AID 2283016). Conditions: primary human bronchial epithelial cells; actives raise or lower the signal. In outline:
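Cultures of primary human bronchial epithelial cells receive test chemical. After 24 h, IL-1a is quantified by ELISA, while parallel wells are fixed in TCA and SRB-stained for total protein. Changes in either direction are fitted relative to DMSO.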

Read-out in assay [14]: Monocyte Chemoattractant Protein-1 (MCP1), CCL2 (gene 6347)
The assay can be described thus: BSK_3C_MCP1: BioMAP Diversity Plus: 3C Assay for Monocyte Chemoattractant Protein-1 (MCP1) Biomarker Activity (AID 2283017). Conditions: primary human endothelial cells (HUVEC); actives raise or lower the signal. A digest of the protocol:
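Primary human umbilical vein endothelial cells (3C system) were exposed to test chemical for 24 h, after which MCP-1 was quantified by ELISA. Activity was fitted bidirectionally against DMSO as negative control and baseline.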

Read-out in assay [15]: Monocyte Chemoattractant Protein-1 (MCP1), CCL2 (gene 6347)
The assay can be described thus: BSK_4H_MCP1: BioMAP Diversity Plus: 4H Assay for Monocyte Chemoattractant Protein-1 (MCP1) Biomarker Activity (AID 2283018). The settings on record: primary human endothelial cells (HUVEC); actives raise or lower the signal. In outline:
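Readout: MCP-1 ELISA on compound-treated HUVEC, sampled 24 h post-dosing. Baseline and negative control DMSO; bidirectional fit. Overt toxicity checked alongside by sulforhodamine B protein staining at time of biomarker measurement.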

Read-out in assay [16]: Human Leukocyte Antigen - DR isotype (HLADR), HLA-DRA (gene 3122)
The assay can be described thus: BSK_3C_HLADR: BioMAP Diversity Plus: 3C Assay for Human Leukocyte Antigen - DR isotype (HLADR) Biomarker Activity (AID 2283019). Conditions: primary human endothelial cells (HUVEC); actives raise or lower the signal. A digest of the protocol: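 Primary human umbilical vein endothelial cells (3C system) were dosed with compound and cell-surface HLA-DR was quantified by ELISA at 24 h. Activity was fitted bidirectionally against DMSO as negative control and baseline.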

Read-out in assay [17]: Interleukin-8 (IL8), CXCL8 (gene 3576)
Nature of the assay: BSK_3C_IL8: BioMAP Diversity Plus: 3C Assay for Interleukin-8 (IL8) Biomarker Activity (AID 2283020). The settings on record: primary human endothelial cells (HUVEC); actives raise or lower the signal. In outline: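 Human vascular endothelial cells (umbilical vein) in the 3C system; IL-8 level detected by ELISA at 24 h post-dose, with DMSO as baseline.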

For assay [18], the target named is Peroxisome proliferator-activated receptor gamma (Homo sapiens) (UniProt P37231). Nature of the assay: ATG_PPARg_TRANS: Attagene TRANS-FACTORIAL HepG2 Assay for human Peroxisome Proliferator-activated Receptor-gamma (PPARg) (AID 2283007; active means hit-call score of the fitted dose curve at least 0.9, where 1 is the maximum). A digest of the protocol:
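Twenty-four hours after chemical dosing of transiently transfected HepG2 cells, isolated RNA was converted to cDNA, reporter sequences amplified and 6-FAM-labelled, then HpaI-digested and analysed by capillary electrophoresis. Signal increase against DMSO was fitted.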

Assay [19] has as its target human RAR-related Orphan Receptor gamma (RORg), RORC (gene 6097) (UniProt P51449). Nature of the assay: ATG_RORg_TRANS: Attagene TRANS-FACTORIAL HepG2 Assay for human RAR-related Orphan Receptor gamma (RORg) (AID 2283011; active means hit-call score of the fitted dose curve at least 0.9, where 1 is the maximum). In outline:
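Readout: reporter transcript induction (RT-PCR, fluorescent primer extension, capillary electrophoresis) after 24 h compound exposure of transiently transfected HepG2 cells carrying a RORg-Gal4 chimera and GAL4-UAS reporters; DMSO served as baseline, with increasing signal fitted.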

Assay [20] deals with human Thyroid Receptor alpha (THRa1), THRA (gene 7067) (UniProt P10827). The assay can be described thus: ATG_THRa1_TRANS: Attagene TRANS-FACTORIAL HepG2 Assay for human Thyroid Receptor alpha (THRa1) (AID 2283014; active means hit-call score of the fitted dose curve at least 0.9, where 1 is the maximum). A digest of the protocol:
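HepG2 cells transiently transfected with multiplexed GAL4-UAS reporter units for exogenous chimeric THRa1-Gal4; reporter mRNA measured 24 h after dosing by RT-PCR, 6-FAM labelling, HpaI digestion and capillary electrophoresis. Gain-of-signal fitted versus DMSO baseline.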

The structures appear in SMILES notation. Several values for one entry are separate records, joined by “and”; a condition that tells them apart may be missing. Identical values can stand only once. Inconclusive results are not listed. Some compounds were tested as several samples or in several runs, with calls that do not always agree. Activity calls are given as the source filed them. How the source made its calls, unless noted: active means hit-call score of the fitted dose curve at least 0.9, where 1 is the maximum; inactive means score below 0.9.

Sequence of human Thyroid Receptor alpha (THRa1), THRA (gene 7067) (P10827 whole entry, looked up, the tested form may be a part): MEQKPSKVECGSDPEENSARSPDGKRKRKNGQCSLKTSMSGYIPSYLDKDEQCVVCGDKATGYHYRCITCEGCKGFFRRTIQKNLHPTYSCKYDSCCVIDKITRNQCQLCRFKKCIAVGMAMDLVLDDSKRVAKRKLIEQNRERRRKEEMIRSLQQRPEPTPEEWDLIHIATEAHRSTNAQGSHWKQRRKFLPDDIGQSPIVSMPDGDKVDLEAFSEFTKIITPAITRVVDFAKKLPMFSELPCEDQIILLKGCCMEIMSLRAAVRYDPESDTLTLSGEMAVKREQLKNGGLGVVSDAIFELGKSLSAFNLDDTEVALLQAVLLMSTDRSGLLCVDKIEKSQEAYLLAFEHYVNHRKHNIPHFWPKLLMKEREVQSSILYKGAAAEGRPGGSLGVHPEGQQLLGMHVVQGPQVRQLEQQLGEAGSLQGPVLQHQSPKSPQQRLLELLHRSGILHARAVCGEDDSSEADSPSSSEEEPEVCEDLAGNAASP
Sequence of human Retinoic Acid Receptor gamma (RARg), RARG (gene 5916) (P13631 whole entry, looked up, the tested form may be a part): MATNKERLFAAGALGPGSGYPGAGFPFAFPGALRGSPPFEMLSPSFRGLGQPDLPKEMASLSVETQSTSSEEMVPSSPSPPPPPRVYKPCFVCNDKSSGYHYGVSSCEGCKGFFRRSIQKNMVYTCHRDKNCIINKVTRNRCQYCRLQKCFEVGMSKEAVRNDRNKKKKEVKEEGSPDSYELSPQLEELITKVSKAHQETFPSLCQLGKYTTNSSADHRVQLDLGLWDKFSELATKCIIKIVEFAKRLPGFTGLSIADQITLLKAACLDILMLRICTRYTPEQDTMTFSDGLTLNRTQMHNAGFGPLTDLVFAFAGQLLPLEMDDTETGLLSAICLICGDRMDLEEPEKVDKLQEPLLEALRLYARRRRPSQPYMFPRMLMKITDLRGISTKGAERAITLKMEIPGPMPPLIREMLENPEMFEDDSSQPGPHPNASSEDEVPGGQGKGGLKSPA
Sequence of human RAR-related Orphan Receptor gamma (RORg), RORC (gene 6097) (P51449 whole entry, looked up, the tested form may be a part): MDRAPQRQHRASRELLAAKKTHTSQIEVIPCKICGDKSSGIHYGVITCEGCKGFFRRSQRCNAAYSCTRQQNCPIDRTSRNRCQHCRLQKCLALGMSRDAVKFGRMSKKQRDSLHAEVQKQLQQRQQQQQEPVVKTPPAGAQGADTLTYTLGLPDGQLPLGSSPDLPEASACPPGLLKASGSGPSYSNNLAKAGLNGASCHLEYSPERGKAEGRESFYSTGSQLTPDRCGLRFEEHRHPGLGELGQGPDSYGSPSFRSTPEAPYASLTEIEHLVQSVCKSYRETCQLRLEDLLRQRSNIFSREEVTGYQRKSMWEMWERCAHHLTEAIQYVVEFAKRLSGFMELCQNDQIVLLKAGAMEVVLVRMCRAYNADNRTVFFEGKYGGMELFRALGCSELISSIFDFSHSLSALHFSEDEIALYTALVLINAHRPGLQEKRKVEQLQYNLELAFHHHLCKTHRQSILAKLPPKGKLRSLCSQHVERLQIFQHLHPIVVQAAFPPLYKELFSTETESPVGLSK
Sequence of human Peroxisome Proliferator-activated Receptor alpha (PPARa), PPARA (gene 5465) (Q07869 whole entry, looked up, the tested form may be a part): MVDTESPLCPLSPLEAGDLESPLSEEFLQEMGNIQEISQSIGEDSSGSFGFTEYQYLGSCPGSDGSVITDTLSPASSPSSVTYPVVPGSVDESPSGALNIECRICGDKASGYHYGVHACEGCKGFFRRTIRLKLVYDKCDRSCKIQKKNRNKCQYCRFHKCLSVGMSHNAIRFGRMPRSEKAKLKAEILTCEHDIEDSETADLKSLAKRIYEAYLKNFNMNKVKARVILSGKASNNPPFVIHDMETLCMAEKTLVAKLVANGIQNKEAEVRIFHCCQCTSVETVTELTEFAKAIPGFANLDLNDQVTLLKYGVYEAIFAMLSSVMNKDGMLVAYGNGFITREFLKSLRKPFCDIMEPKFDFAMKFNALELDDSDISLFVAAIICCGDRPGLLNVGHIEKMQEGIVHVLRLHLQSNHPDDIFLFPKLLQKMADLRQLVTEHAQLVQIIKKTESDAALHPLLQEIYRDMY
Sequence of Nuclear receptor subfamily 1 group I member 2 (Homo sapiens) (O75469 whole entry, looked up, the tested form may be a part): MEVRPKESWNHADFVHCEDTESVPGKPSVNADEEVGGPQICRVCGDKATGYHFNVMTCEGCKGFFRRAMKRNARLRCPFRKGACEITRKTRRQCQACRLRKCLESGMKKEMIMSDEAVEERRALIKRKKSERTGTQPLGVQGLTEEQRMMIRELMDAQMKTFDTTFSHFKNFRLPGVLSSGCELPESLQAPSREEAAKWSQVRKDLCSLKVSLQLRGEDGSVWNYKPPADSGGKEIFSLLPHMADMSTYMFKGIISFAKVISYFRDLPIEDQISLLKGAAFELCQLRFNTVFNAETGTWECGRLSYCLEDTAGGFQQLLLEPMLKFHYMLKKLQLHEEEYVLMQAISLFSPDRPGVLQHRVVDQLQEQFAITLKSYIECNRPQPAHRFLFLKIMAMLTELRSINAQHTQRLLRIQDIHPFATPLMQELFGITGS
Sequence of E-selectin (Homo sapiens) (P16581 whole entry, looked up): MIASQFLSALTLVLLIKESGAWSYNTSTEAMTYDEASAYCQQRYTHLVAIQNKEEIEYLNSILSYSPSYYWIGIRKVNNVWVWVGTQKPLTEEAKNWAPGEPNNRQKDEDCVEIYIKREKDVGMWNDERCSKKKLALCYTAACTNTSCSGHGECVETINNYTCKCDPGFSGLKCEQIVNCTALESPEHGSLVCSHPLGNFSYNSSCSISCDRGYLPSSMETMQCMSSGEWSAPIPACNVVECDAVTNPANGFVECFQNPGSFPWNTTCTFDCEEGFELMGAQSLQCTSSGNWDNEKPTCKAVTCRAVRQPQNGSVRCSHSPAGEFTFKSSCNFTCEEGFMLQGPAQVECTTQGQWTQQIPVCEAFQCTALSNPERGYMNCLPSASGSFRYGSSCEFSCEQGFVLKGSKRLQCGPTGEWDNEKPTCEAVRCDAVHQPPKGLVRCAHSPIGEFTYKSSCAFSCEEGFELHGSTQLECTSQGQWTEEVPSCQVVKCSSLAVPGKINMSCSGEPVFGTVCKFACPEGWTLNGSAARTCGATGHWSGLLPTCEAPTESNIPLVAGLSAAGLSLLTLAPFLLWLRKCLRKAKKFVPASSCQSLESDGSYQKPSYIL
Sequence of human Peroxisome Proliferator-activated Receptor delta (PPARd), PPARD (gene 5467) (Q03181 whole entry, looked up, the tested form may be a part): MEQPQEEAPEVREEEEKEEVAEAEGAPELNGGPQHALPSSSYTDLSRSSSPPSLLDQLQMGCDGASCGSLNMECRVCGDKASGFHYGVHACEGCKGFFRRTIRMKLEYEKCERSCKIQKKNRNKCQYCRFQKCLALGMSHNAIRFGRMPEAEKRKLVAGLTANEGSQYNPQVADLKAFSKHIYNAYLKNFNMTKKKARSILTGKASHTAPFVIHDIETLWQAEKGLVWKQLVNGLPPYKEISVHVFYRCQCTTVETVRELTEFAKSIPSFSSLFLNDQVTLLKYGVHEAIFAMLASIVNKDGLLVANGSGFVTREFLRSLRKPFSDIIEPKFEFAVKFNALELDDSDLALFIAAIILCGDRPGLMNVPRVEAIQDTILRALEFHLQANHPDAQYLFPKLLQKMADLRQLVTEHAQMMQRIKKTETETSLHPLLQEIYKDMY
Sequence of Peroxisome proliferator-activated receptor gamma (Homo sapiens) (P37231 whole entry, looked up): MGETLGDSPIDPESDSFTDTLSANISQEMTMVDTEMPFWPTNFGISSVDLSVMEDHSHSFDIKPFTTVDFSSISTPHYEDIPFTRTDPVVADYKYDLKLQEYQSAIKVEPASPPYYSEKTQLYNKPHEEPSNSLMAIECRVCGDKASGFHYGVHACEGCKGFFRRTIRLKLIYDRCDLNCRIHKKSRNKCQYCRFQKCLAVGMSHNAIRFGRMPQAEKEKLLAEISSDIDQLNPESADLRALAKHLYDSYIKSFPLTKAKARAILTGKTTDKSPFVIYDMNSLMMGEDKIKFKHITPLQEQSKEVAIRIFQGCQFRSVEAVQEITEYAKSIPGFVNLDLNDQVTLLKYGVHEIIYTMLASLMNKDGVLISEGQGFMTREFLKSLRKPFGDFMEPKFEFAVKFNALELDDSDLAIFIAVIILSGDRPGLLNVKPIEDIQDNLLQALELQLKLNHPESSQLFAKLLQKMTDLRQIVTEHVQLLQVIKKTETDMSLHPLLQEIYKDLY
Sequence of human Retinoid X Receptor beta (RXRb), RXRB (gene 6257) (P28702 whole entry, looked up): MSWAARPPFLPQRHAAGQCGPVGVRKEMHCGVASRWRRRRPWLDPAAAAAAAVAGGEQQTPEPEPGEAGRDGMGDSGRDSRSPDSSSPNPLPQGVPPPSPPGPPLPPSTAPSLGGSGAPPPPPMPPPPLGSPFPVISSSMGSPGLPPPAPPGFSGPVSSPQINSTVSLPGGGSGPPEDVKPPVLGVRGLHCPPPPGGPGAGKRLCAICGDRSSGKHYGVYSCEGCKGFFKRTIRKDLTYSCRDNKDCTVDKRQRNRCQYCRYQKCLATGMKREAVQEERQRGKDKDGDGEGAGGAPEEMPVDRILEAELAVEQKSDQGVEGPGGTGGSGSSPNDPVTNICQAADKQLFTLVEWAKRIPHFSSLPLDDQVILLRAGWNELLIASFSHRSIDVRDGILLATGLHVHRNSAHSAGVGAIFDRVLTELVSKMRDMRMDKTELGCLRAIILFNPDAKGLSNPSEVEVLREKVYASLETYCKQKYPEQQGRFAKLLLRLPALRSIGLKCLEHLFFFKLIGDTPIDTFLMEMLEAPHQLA
Sequence of Retinoic acid receptor RXR-alpha (Homo sapiens) (P19793 whole entry, looked up, the tested form may be a part): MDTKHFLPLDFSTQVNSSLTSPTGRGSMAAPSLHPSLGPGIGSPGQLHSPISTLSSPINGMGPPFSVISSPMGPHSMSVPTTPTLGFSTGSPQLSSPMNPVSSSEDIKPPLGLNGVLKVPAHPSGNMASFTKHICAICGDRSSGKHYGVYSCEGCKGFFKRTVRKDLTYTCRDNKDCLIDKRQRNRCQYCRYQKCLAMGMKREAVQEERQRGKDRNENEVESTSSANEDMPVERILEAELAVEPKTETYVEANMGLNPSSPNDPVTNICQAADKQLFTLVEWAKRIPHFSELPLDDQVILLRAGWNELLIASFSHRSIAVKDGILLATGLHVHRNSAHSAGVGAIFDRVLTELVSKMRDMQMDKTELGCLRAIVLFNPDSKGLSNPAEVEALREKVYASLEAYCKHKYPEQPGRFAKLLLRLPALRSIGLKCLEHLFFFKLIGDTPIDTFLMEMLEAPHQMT

As to `Nc1nc(N)nc(NC2CC2)n1`, the result in assay [1], in assay [2], in [3], in assay [4], in assay [5] and in [6] was inactive. Also, the compound was called inactive in assay [7], in assay [8], in assay [9], in assay [10], in [11] and in assay [12]. In addition, the outcome in assay [13], in assay [14], in assay [15], in [16] and in assay [17] was inactive.

Turning to `O=[N+]([O-])c1cc(C(F)(F)F)c(Cl)c([N+](=O)[O-])c1Nc1ncc(C(F)(F)F)cc1Cl`, the AC50 was 1.39 µM (active) and 3.07 µM (active) in assay [1]; 3.09 µM (active) and 3.8 µM (active) in [4]; 589 nM (active) and 1.47 µM (active) in [6]; 0.651 µM (active) in assay [18]; 2.86 µM (active) in assay [7]; 1.47 µM (active) and 3.24 µM (active) in assay [12]. Also, the AC50 in [13] is 1.95 µM (active) and 6.28 µM (active); in [14] it was 3.5 µM (active) and 4.23 µM (active); in assay [15], 738 nM (active) and 3.46 µM (active); in assay [16], 919 nM (active) and 1.74 µM (active); in assay [17], 3.36 µM (active) and 4.25 µM (active). In addition, the call in [2], in assay [3], in [5], in assay [18], in [7] and in assay [8] was inactive. Also, the result in assay [9], in assay [19], in assay [10], in assay [11] and in assay [20] was inactive.

As to `Cc1cc(C2CC2)nc(Nc2ccccc2)n1`, the AC50 is 9.49 µM (active) in assay [1]; 15.8 µM (active) in assay [6]; 50 µM (active) in [18]; 75.3 µM (active) in assay [11]; 64 µM (active) in assay [20]; 32.1 µM (active) in assay [14]. The AC50 in assay [15] is 17.8 µM (active); in [16] it was 15.2 µM (active). Moreover, the compound was called inactive in [2], in assay [3], in [4], in assay [7], in assay [8] and in assay [19]. Moreover, the result in assay [10], in assay [12], in [13] and in assay [17] was inactive.

A word on the AC50: it is the midpoint of the concentration-response curve, whichever way the signal moves.
